Rows were chosen to be rich in hits. Some 3.2% of all compounds tested hit in one or more screens of this group.
Tau fluor cs – Counterscreen qHTS for Inhibitors of Tau Fibril Formation, Fluorescence Polarization; 280,000 tested, 0.93% active; tau K18 P301L Alexa594 fluorescence, heparin fibrillization; Potency, µM (top dose mostly 57.7 µM), inactives show at the top dose activity change, negative = decrease; note: potency is the fitted concentration of half-maximal effect; % is set by controls: 0 for no effect and ±100 for the full control effect; nearly all actives have a fitted effect of over 55% in size
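Human K18 P301L tau (15 uM unlabeled plus 0.24 uM Alexa 594-labeled, final) in 100 mM sodium acetate pH 7 was mixed with compound and 20 uM heparin and incubated 6 hr at 37 C.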
Lamin A splicing – qHTS Assay for Modulators of Lamin A Splicing | AID 1487, 2009 | HeLa LMNA splicing GFP/RFP minigene ratio, 48 h | 200,000 tested, 0.01% active | Potency, µM (titrated, usually from 46.1 µM), for inactives: at the top dose ratio change, negative = inhibition, actives largely listed as inhibitors; active = well fitted inhibition curve with a large enough effect in the signal ratio, with a control signal flat, not every such curve was filed as active; inconclusive = small, poorly fitted or top-dose-only effect, or effect the other way, or a change in a side signal; the % refers to the signal ratio; note: potency is the fitted concentration of half-maximal effect; % is set by controls: 0 for no effect and ±100 for the full control effect
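Read-out is the ratio of GFP to DsRed2 object intensity, acquired by 488 nm laser-scanning cytometry on HeLa lamin A-EGFP minigene reporter cells. Compound incubation 48 hrs at 37 °C in Opti-MEM with 2% FBS; DMSO 0.5% final.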
Tau fibril ThT – qHTS for Inhibitors of Tau Fibril Formation, Thioflavin T Binding. 270,000 tested, 2.1% active. Microtubule-associated protein tau (Homo sapiens), P10636. Potency, µM (top dose mostly 57.4 µM), for the others: top-dose activity, negative = inhibition, most hits filed as inhibitors. recombinant tau K18 P301L, heparin-induced fibrillization, ThT fluorescence; note: potency is the fitted concentration of half-maximal effect; % is set by controls: 0 for no effect and ±100 for the full control effect; nearly all actives have a fitted effect of over 55% in size
Target sequence (P10636 561-689 P618L limits assumed): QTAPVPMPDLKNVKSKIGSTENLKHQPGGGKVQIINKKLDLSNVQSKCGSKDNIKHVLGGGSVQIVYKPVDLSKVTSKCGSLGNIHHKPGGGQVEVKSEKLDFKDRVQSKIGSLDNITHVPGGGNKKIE
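Using a mix of unlabeled (15 uM) and Alexa 594-labeled (0.24 uM) tau K18 P301L, heparin-triggered fibrillization over 6 hr at 37 C was scored by ThT fluorescence.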
JMJD2E inh – qHTS Assay for Inhibitors of Human Jumonji Domain Containing 2E (JMJD2E). Lysine-specific demethylase 4E (Homo sapiens), B2RXH2. JMJD2E catalytic domain, FDH-coupled NADH fluorescence (FDH is formaldehyde dehydrogenase). Potency, µM (doses to about 57.1 µM), inactives show at the highest dose activity change, negative = inhibition, most hits filed as inhibitors. 230,000 tested, 1.6% active. AID 2147, 2009; active = well fitted inhibition curve with a large enough effect, not every such curve was filed as active; inconclusive = small, poorly fitted or top-dose-only effect, or another doubt; inactive = no such curve, though single readings can be large or run the other way;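 note: potency is the fitted concentration of half-maximal effect; 0% = wells with enzyme and -100% = buffer wells without enzyme; nearly all actives have a fitted effect of over 50% in size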
CBFb RUNX1 block – qHTS Assay for Compounds Blocking the Interaction Between CBF-beta and RUNX1 for the Treatment of Acute Myeloid Leukemia. Runt-related transcription factor 1 (Homo sapiens) + Core-binding factor subunit beta …. AlphaScreen CBFb-His/RUNX1-biotin binding, biochemical. Potency, µM (doses to about 59.8 µM), for inactives: at the top dose activity, negative = inhibition, usual class: inhibitors. 230,000 tested, under 10 active; note: % of control where 0% means no effect
Target sequence (Q01196 whole entry, looked up): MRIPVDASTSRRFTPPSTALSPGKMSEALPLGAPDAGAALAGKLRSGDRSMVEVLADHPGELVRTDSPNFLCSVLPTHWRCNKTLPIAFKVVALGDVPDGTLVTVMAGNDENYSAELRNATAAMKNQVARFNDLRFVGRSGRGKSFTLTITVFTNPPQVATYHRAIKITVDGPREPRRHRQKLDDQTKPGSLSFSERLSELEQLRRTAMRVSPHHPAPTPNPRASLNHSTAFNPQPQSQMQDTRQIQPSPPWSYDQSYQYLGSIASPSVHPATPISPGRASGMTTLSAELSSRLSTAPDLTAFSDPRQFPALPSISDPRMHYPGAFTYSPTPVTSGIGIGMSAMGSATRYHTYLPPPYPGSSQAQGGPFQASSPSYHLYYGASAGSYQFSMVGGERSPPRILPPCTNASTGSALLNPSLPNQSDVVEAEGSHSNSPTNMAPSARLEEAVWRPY
Target sequence (Q13951 whole entry, looked up): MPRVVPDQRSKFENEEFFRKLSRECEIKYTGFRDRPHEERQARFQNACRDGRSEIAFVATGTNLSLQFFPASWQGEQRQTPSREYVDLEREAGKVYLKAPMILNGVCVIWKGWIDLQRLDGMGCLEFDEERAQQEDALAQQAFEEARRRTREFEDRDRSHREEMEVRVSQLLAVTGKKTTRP
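AlphaScreen binding: CBFb-His and RUNX1-biotin (30 nM each) preincubated 20 min, compound added for 15 min, then nickel and streptavidin beads for 90 min, all at room temperature. Disruption of the interaction by any mechanism counts as activity.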
Tau FP inhib – qHTS for Inhibitors of Tau Fibril Formation, Fluorescence Polarization; 280,000 tested, 0.39% active; K18 P301L tau heparin fibrillization, Alexa594 FP, 6 h; Microtubule-associated protein tau (Homo sapiens), P10636; Potency, µM (top dose mostly 57.7 µM), for inactives: at the top dose activity, negative = inhibition, usual class: inhibitors; note: potency is the fitted concentration of half-maximal effect; % is set by controls: 0 for no effect and ±100 for the full control effect; nearly all actives have a fitted effect of over 55% in size
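Read-out: fluorescence polarization of Alexa 594-labeled tau (0.24 uM), 555 nm excitation, 632 nm emission. Mixtures held 15 uM unlabeled K18 P301L, compound and 20 uM heparin, pH 7 acetate buffer, incubated 6 hr at 37 C.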
Numbers without * were called inactive; ? = inconclusive; . = no result shown; ! = a repeat was not active; [ ] = dose if it differs, or a comment. Unless noted, calls come from the whole dose curve; as a rule, active = well fitted curve in the direction sought with a large enough effect; inconclusive = small, poorly fitted or top-dose-only effect, or another doubt; inactive = no such curve, though single readings can be large; an effect the other way counts as inactive or inconclusive.

SMILES | Tau fluor cs | Lamin A splicing | Tau fibril ThT | JMJD2E inh | CBFb RUNX1 block | Tau FP inhib
COCCCNc1nc2c(S(=O)(=O)c3ccc(C)c(C)c3)nnn2c2ccc(Cl)cc12 | ? | . | -4.5% | . | . | ?
O=C(Nc1ccc(Cl)cc1)/C(=C/c1ccc([N+](=O)[O-])cc1)c1nc2ccccc2s1 | -25.5% | . | 14.1µM* | ? | -2.7% | ?
CCc1ccc2oc(C(=O)Nc3cc(C)ccc3C)cc(=O)c2c1 | 4.5% | . | 6.1% | . | . | -6.1%
CN1CCN(C(=O)C2=C[C@H](c3csc4ccccc34)C[C@H](OCc3ccc(CO)cc3)O2)CC1 | -4.7% | . | -1.8% | -14.2% | -0.1% | 1.2%
CCc1nc2ccc(C(=O)NCCc3ccc(OC)c(OC)c3)cc2nc1CC | -16.0% | -5.2%[46 µM] | ? | . | . | -6.9%
CCOC(=O)c1c(C)[nH]c(C)c1S(=O)(=O)N1CCCC(C(=O)N2CCN(c3ccccc3F)CC2)C1 (centres undefined) | 0.8% | 0.9%[46 µM] | 1.8% | . | . | 4.5%
Cc1ccc(Oc2cc(NC(=O)CCCn3nc([N+](=O)[O-])c(Cl)c3C)cc([N+](=O)[O-])c2)cc1 | 7.94µM*[quencher] | -2.4% | -8.0% | -3.3% | 2.6% | 3.6%
CCN(CC)CCNC(=O)c1ccc(N2CCCCC2)c(NS(=O)(=O)c2ccc(C)cc2)c1 | -16.7% | -1.6% | -5.4% | ? | 1.3% | -2.0%
O=C(Nc1ccc(Nc2ccncc2)cc1)c1ccc(Nc2ccnc3ccc([N+](=O)[O-])cc23)cc1[N+](=O)[O-] | 11.2µM*[quencher] | . | ? | ? | 8.2% | -3.0%
COC(=O)c1c(NC(=O)c2nc3ccccc3s2)sc2c1CCN(C(C)=O)C2 | -22.5% | -5.2% | 15.8µM* | -1.1% | -4.6% | -5.2%
COc1cc(CNc2ccc(N3CCOCC3)cc2)cc(Br)c1OC | -18.2% | -26.0%[46 µM] | ? | -12.4% | ? | 0.8%
N#CC1=C2SCN(c3ccccc3)CN2C(=O)CC1c1cccs1 (centres undefined) | -19.2% | 4.6% | 25.1µM* | 15.8µM* | ? | ?
COc1cccc(C(=O)N2CCN(CCc3ccncc3)CC2)c1 | 0.6% | 1.1%[46 µM] | -1.8% | . | . | -0.9%
Cc1ccc(NS(=O)(=O)c2ccc(N3CCN(c4ccc(O)cc4)CC3)c([N+](=O)[O-])c2)c(C)c1 | 11.2µM*[quencher] | ? | 14.1µM* | -6.4% | ? | 8.0%
O=C1OC(/C=C/c2ccccc2)=NC/1=C\c1cccnc1 | 1.7% | -3.8%[46 µM] | -0.7% | 15.5% | 3.9% | 2.6%
CCCCn1c(O)c(/C=C2\C=NN=C2c2ccccc2)sc1=S | ? | ? | -10.6% | 5.0% | -18.7% | 11.2µM*
CCOC(=O)c1c(C)[nH]c(N=Nc2ccc(C)cc2)c1C | ? | -15.7% | 7.94µM* | 6.3% | -26.6% | 22.1%
Cc1cccc(N=Nc2c(C)[nH]n(C(N)=S)c2=O)c1C | -9.3% | . | 7.94µM* | 2.0% | -15.0% | 9.6%
CCN(Cc1ccccc1)c1ccc(/C=N/NS(=O)(=O)c2cccc([N+](=O)[O-])c2)cc1 | 7.94µM*[quencher] | ? | ? | ? | ? | 18.0%
CCOC(=O)c1c(Oc2ccc(C(=O)OC)cc2)nnc(-c2ccccc2)c1-c1ccccc1 | -18.4% | . | -9.9% | . | . | -7.3%
O=C1N=c2ccc(Br)cc2=C1c1sc(=S)n(NS(=O)(=O)c2ccccc2)c1O | 14.1µM*[quencher] | -2.3%[46 µM] | 11.2µM* | -0.2% | 18.1% | ?
O=C(O)c1ccccc1-c1ccc(/C=C/c2cc(C(F)(F)F)[nH]c(=O)n2)o1 | 10.6% | -11.1%[46 µM] | 10.9% | ? | ? | 0.6%
O=C1C(=Cc2ccco2)C(=O)c2ccccc21 | ? | -2.0% | 12.6µM* | -23.5% | ? | ?
COc1cc2ncnc(Nc3ccc(Cl)cc3F)c2cc1OC | . | . | . | . | 20.4% | .
C=C1c2cccc(OC)c2O[C@H](C(=O)OCC)[C@@H]1CCC(C)C | -15.4%[81.3 µM] | . | -16.1%[81.4 µM] | . | 6.2%[89.1 µM] | -2.8%[81.3 µM]
SMILES | Tau fluor cs | Lamin A splicing | Tau fibril ThT | JMJD2E inh | CBFb RUNX1 block | Tau FP inhib
CCOc1cccc(C2Oc3nc(SC)nnc3-c3ccccc3N2C(C)=O)c1OC (centres undefined) | -9.4% | . | -9.2% | . | . | -7.2%
Oc1ccc(N=Nc2nc(-c3ccccc3)c(-c3ccccc3)[nH]2)cc1 | 11.2µM*[quencher] | -7.4% | 4.47µM* | -6.6% | -30.0% | ?
CC(C)c1ccc(NS(=O)(=O)c2ccc3[nH]cc(C(=O)NC4CCCCC4)c(=O)c3c2)cc1 | ? | . | ? | . | . | 3.55µM*
O=C(/N=C1\NC(=O)C(F)(C(F)(F)F)S1)NC1CCCCC1 (centres undefined) | -15.6% | -3.6% | 25.1µM* | -4.8% | 2.4% | ?
O=C(O)CCC(=O)Nc1ccc(F)cc1 | -13.9% | 7.7% | -11.6% | 4.8% | 4.9% | 2.6%
CCC(C)C(=O)N1c2ccccc2C(=C2SC(C(=O)OC)=C(C(=O)OC)S2)C(=S)C1(C)C (centres undefined) | ? | -4.3% | 3.98µM* | -10.6% | ? | ?
CCCCN1C(=O)/C(=C/C=C2\SCCN2C)SC1=S | ? | . | 14.1µM* | -10.4% | . | ?
COc1ccc(Nc2ccc3c(c2)=NC2(CCCCC2)[N+]=3[O-])cc1 | ? | ? | 4.47µM* | ? | ? | ?
CC(=O)OC[C@@H]1O[C@@H](O/N=C2/C[C@@H](O)[C@@H](O)[C@@H]3[C@@H]4C(=O)N(Cc5ccc6c(c5)OCO6)C(=O)[C@H]4CC[C@@H]23)[C@H](OC(C)=O)[C@H](OC(C)=O)[C@@H]1OC(C)=O | -5.6%[11.6 µM] | . | -1.7%[11.5 µM] | . | 13.3%[13.1 µM] | 0.5%[11.6 µM]
Cc1ccc2c(=O)cc(C(=O)Nc3ccc(S(=O)(=O)N(C)Cc4ccccc4)cc3)oc2c1C | ? | . | -17.7% | . | . | ?
CC(C)(C)OC(=O)NCc1ccc(NC(=O)c2nc[nH]c2C(=O)N[C@@H](Cc2ccccc2)C(=O)OC(C)(C)C)cc1 | ? | . | ? | ? | 22.1% | 8.91µM*
C=C[C@@H]1[C@@H](C)[C@H](C)C(=O)C([C@H](O)C(C)C)[C@@H]1C (some centres undefined) | . | . | . | . | 1.5% | .
O=c1nc(/C=C/c2ccc(-c3ccc(F)cc3)o2)cc(C(F)(F)F)[nH]1 | -16.2% | ? | 15.8µM* | -10.6% | -3.8% | -6.7%
CCn1c(SCC(=O)c2ccc(O)c(O)c2)nnc1-c1ccccc1OC | -7.0% | ? | -6.8% | 22.4µM* | -10.5% | 2.4%
COc1ccc(CCn2c(N)c(C(=O)NCc3ccco3)c3nc4ccccc4nc32)cc1OC | ? | 30.0% | 17.8µM* | ? | -4.7% | 31.6µM*

Source: PubChem BioAssay
